# Screening results (PubChem BioAssay)
# RmlC RmlD mix: inhibitors of RmlC and RmlD coupled enzymes; RmlC/RmlD coupled enzyme inhibition, 384-well mixture HTS; inhibition, % at 5.5 µM; 110,000 compounds, 0.39% hits; AID 1532; in the data active = inhibition above about 30%, passing the limit was not always enough; inconclusive = no clear call, values can overlap the other calls
# HIV RNase H inh-1: inhibitors of HIV-1 reverse transcriptase RNase H | P04585 | RT-RNase H RNA/DNA duplex cleavage, fluorescence | inhibition, % at 10 µM | 65,000 compounds, 1.9% hits; in the data active = inhibition above about 50%
# HIV RNase H inh-2: confirmation of HIV-1 reverse transcriptase RNase H inhibitors; shares compounds with HIV RNase H inh-1; Recombinant RT RNase H, fluorescent RNA/DNA duplex cleavage; inhibition, % at 10 µM; 1,000 compounds, 39% hits; AID 651; in the data active = inhibition above about 48%; inconclusive = no clear call, values can overlap the other calls
# Numbers without * were called inactive; ? = inconclusive; / = no result shown. Only a selection was taken, and hits are over-represented in it overall.
SMILES,RmlC RmlD mix,HIV RNase H inh-1,HIV RNase H inh-2
COC(=O)C1C(=O)N2CCCSC2=C(C#N)C1c1cccs1 (stereo unspecified),-5.8,-0.3,/
COCCNC(=O)Cn1nc(C(F)(F)F)cc1C,-3.5,-15.7,/
CCOC(=O)c1sc(NC(=O)CSc2nc(C)cc(C)n2)c(C#N)c1C,-7.8,/,/
O=C(NCCc1ccccc1)c1c(O)c2cccc3c2n(c1=O)CC3,9.8,73.6*,83.9*
O=C1CC(N2CCN(c3ccc(O)cc3)CC2)C(=O)N1Cc1cccs1 (stereo unspecified),-4.9,80.7*,19.7
Clc1ccccc1-c1nn2c(-c3ccncc3)nnc2s1,6.1,87.2*,57.2*
COc1ccc(N2CCN(Cc3cc(=O)oc4cc(-c5ccccc5)c(O)cc34)CC2)cc1,6.8,91.9*,68.9*
c1csc(-c2nn3c(C4COc5ccccc5O4)nnc3s2)c1 (stereo unspecified),10.3,91.0*,62.0*
CSc1nc2c(cnn2-c2ccc(C)c(C)c2)c(=O)[nH]1,12.1,2.7,/
CCCCOc1ccc(NC(=O)CN2CCN(C(=O)OCC)CC2)cc1,-13.2,3.3,/
CC1=CC(c2ccc(Cl)cc2)n2nc(NS(=O)(=O)c3ccc(C)cc3)nc2N1 (stereo unspecified),22.3,/,/
Cc1ccc(NS(=O)(=O)c2ccc(CCC(=O)NC3CC3)cc2)cc1,-1.7,/,/
Nn1cnn(Cc2ccccc2)c1=S,-3.7,73.4*,?
CCOCCn1c(SCCCc2ccccc2)nc2c1c(=O)[nH]c(=O)n2C,4.6,-40.5,/
COc1ccc(NC(=O)c2cc(-c3cc(C)ccc3O)n[nH]2)cc1Cl,4.5,50.7*,5.3
[O-][n+]1c2c(c3c4non(O)c4ccc31)CCCC2,3.8,/,/
Cc1c(NC(=O)Oc2ccccc2)sc(=S)n1C,-8.0,58.9*,5.6
N#Cc1cc(-c2ccccc2)nn1-c1ccccc1,-4.2,91.5*,55.9*
CC(C)c1ccc2oc(-c3ccc(NC(=O)c4ncn[nH]4)cc3)nc2c1,11.0,74.0*,58.2*
CCC(C)c1ccc(O)c(N)c1 (stereo unspecified),-19.0,60.0*,3.7
N=c1c(C(=O)NCc2ccccc2)cc2c(=O)n3ccccc3nc2n1CCCN1CCOCC1,/,-11.4,/
COc1cc(/C=C/C(=O)CC(=O)/C=C/c2ccc(O)c(OC)c2)ccc1O,-2.0,82.8*,56.9*
O=C(COc1ccccc1Cl)Nc1ccc(Cl)cn1,0.5,-5.7,/
COc1cc(O)c(C(CC(=O)N2CCCC2)c2cc(OC)c(OC)c(OC)c2)c(OC)c1 (stereo unspecified),-2.3,/,/
Cc1ccn(C(=O)c2cc3cc(Cl)ccc3oc2=O)n1,1.4,/,/
SMILES,RmlC RmlD mix,HIV RNase H inh-1,HIV RNase H inh-2
CCOc1ccccc1NC(=O)N1CCC(NC(=O)c2cccc(C)c2)CC1,-8.1,76.9*,12.7
CC1=C(C(=O)OC(C)C)C(c2cccc(F)c2)N2C(=O)C(C)SC2=N1 (stereo unspecified),-2.8,-9.6,/
O=C(CSc1nnc(CNc2ccccc2)o1)N1CCc2ccccc21,4.3,-16.5,/
COCCCn1c(SCC(=O)Nc2nnc(C)s2)nnc1-c1ccoc1C,5.1,4.4,/
Cc1ccc(N(CC(N)=O)C2SC(=O)N(Cc3ccccc3)C2=O)cc1 (stereo unspecified),-11.5,63.4*,41.2
CCOC(=O)CSc1nc2ccccc2n1C(=O)OCC,2.8,-35.3,/
CCOC(=O)CSc1nc2c(c(=O)[nH]c(=O)n2C)n1CCc1ccccc1,10.2,-2.2,/
OCCN1CCN(C(c2cccs2)c2ccc3cccnc3c2O)CC1 (stereo unspecified),-9.1,72.4*,8.9
CCOCCn1c(SC)nc2c1c(=O)[nH]c(=O)n2C,9.1,59.5*,-4.5
Cc1ccc(NC(=O)Nc2ccccc2C#N)c(Cl)c1,29.3,/,/
CCN(CC)c1ccc(N=Cc2c(O)n(-c3ccc(Cl)cc3)c(=O)[nH]c2=O)cc1,-7.5,/,/
Cc1cc(C)c(C#N)c(SCS(=O)Cc2ccc(Cl)cc2)n1 (stereo unspecified),-7.0,-6.9,/
CNC(=O)CN1C(=O)c2cccc3cccc1c23,-10.6,/,/
COc1cc(-c2nn3c(Cc4ccccc4)nnc3s2)cc(OC)c1OC,14.6,91.1*,80.3*
CC(=O)c1sc(NC(=O)C(C)(C)C)nc1C,9.7,/,/
CCOC(=O)c1cnc(SCC(=O)Nc2ccccc2N2CCOCC2)nc1N,/,-3.7,/
COc1ccccc1-c1nc(NC(C)=O)n[nH]1,9.2,0.6,/
Nc1nnc(CCC2CCCCC2)s1,-9.2,-21.3,/
Cc1ccc(C(c2nnnn2C2CCCC2)N2CCN3CCCC3C2)cc1 (stereo unspecified),0.1,/,/
CCCC(=O)Nc1nc(C)c(-c2csc(Nc3ccccc3OC)n2)s1,28.3,/,/
